# Compound activity as filed in PubChem.
# This is a sample that favours compounds with a hit; in the whole collection about 2.9% have one here.
# Wnt act = activators of Wnt/beta-catenin signaling | hit rate 1.2% among 300,000 | activation, % at 9.35 µM | Wnt/beta-catenin reporter cell assay, activator, plate reader; in the data active means activation above about 30%, passing the limit was not always enough; inconclusive means no clear call, values can overlap the other calls;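 further: 0% = neutral control wells and 100% = positive control wells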
# PvdQ acylase = P. aeruginosa PvdQ acylase inhibition. hit rate 0.063% among 340,000. purified PvdQ acylase, fluorescence plate reader. inhibition, % at 10 µM; in the data active means inhibition above about 30%, passing the limit was not always enough; inconclusive means no clear call, values can overlap the other calls;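 further: 0% = vehicle neutral wells and 100% = reference inhibitor wells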
# esBAF inh = blocks esBAF chromatin remodeling in mouse ES cells; hit rate 2% among 350,000; Bmi1-luciferase knock-in reporter, 24 h; 100% = twice the neutral-well signal; reporter increase, % at 12.5 µM; in the data active means activation above about 40%; inconclusive means no clear call, values can overlap the other calls;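 further: 0% = median of the plate's neutral control wells and 100% = double that signal; a rise in the Bmi1 reporter signal indicates esBAF inhibition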
# Vif imaging = inhibitors of HIV Vif | hit rate 0.35% among 340,000 | AID 602346 | inhibition, % at 7.49 µM | HEK293T cells, Vif self-association by quenched fluorescence, imaging, 24 h; in the data active means inhibition above about 50%, passing the limit was not always enough; inconclusive means no clear call, values can overlap the other calls; inactive means below about 31%
# MITF act = MITF TRPM1 promoter activation in melanoma cells | SK-MEL-5 TRPM1-promoter luciferase, 24 h; % of positive control, neutral wells = 0 | activation, % at 12.5 µM | hit rate 0.75% among 300,000 | AID 588334;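 active means mean activation of at least 80% with every replicate also reaching 80%; inconclusive means mean reaches 80% but some replicate falls short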;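 further: 0% = neutral control wells and 100% = parthenolide positive control wells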
# N-glyco inh = blocks N-linked glycosylation in D54 reporter cells | D54 ERlucT glycosylation luciferase reporter, 24 h; percent of 100 nM tunicamycin response | reporter increase, % at 12.5 µM | hit rate 0.23% among 360,000;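 active means mean luciferase reporter signal, scaled so untreated is 0 and the glycosylation-blocking control 100, at or above a set limit in every replicate; inconclusive means mean reaches the limit but not every replicate does; inactive means mean below the limit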;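 further: luciferase carries N-glycosylation sites so blocking glycosylation raises the light; 0% = median of neutral control wells and 100% = median of 100 nM tunicamycin wells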
# * hit, by the source's call; ? = inconclusive; nt = no result given.
SMILES,Wnt act,PvdQ acylase,esBAF inh,Vif imaging,MITF act,N-glyco inh
C[C@@H]1CN([C@@H](C)CO)C(=O)c2cc(NC(=O)C3CCCCC3)ccc2O[C@@H](C)CCCCO[C@@H]1CN(C)S(=O)(=O)c1ccc(Cl)cc1,nt,nt,-1,nt,nt,nt
Nc1c(N(Cc2ccccc2)C(=O)COc2ccc([N+](=O)[O-])cc2)c(=O)[nH]c(=O)n1Cc1ccccc1,-2,-17,-20,2,35,123*
Cc1ccc(S(=O)(=O)N[C@@H]2CC[C@@H](CC(=O)NCCc3ccncc3)O[C@H]2CO)cc1,nt,nt,-4,nt,nt,nt
CCOc1ccc(NC(=O)c2ccccc2O)cc1,nt,27,26,-2,82*,-8
O=C(Nc1cccc(Cl)c1)N1CCCCCC1,5,-7,28,-4,1,-2
CCOC(=O)CCC(=O)NCc1ccc2c(c1)cc(C)n2C,-2,-8,-11,0,-2,1
CCOC(=O)c1sc(NC(=O)Nc2ccc(F)cc2)nc1C,-2,-8,nt,-12,103*,-10
CCOC(=O)c1ccc(Nc2cnc3ccccc3n2)cc1,34*,-11,nt,-4,?,1
COCC(=O)OCc1cc2cccc(C)c2[nH]c1=O,42*,-4,nt,6,3,1
COc1ccc(/C=C/c2ccc3cccc(O)c3n2)cc1Br,23,11,44*,-8,58,16
Cc1ccccc1NC(=S)NC1CCCC1,2,-3,2,59*,1,1
CCOc1ccc(/C=C2/SC(=O)NC2=S)cc1,nt,-16,nt,-9,12,2
Cc1ccc(NCCC(=O)c2cccs2)cc1Cl,19,-1,55*,-2,29,-3
C#CCn1cccc(C(=O)Nc2ccc(OC)cc2)c1=O,11,1,53*,-4,49,0
CCCC(=O)N=C1SC2CS(=O)(=O)CC2N1c1ccc(-c2nc3ccc(C)cc3s2)cc1 (stereo not drawn),34*,-17,nt,0,57,-1
C[C@@H]1CN([C@H](C)CO)S(=O)(=O)c2ccc(-c3cccnc3)cc2O[C@H]1CN(C)C,nt,nt,-2,nt,nt,nt
O=S(=O)(Nc1cccc(-c2ccc(N3CCCCCC3)nn2)c1)c1ccccc1F,26,-12,nt,11,72,0
C[C@@H]1CN([C@H](C)CO)C(=O)c2cccc(N(C)C)c2O[C@@H]1CN(C)Cc1ccc(Oc2ccccc2)cc1,nt,nt,0,nt,nt,nt
COCC1CCN(C(=O)c2cc(COc3cncc(Cl)c3)on2)C1 (stereo not drawn),2,3,-1,0,1,0
Cc1cc(C)nc(NC(=O)/C=C/c2ccc3c(c2)OCO3)c1,44*,-7,48*,-11,115*,-3
Cc1ccc(-c2csc(NC(=O)c3c(C)noc3C)n2)cc1C,-4,-2,20,-12,44,-5
Cc1cc(=O)oc2cc(NC(=O)c3ccccc3OC(F)F)ccc12,17,-3,53*,29,58,-2
Nc1[nH]ncc1-c1ccc(Cl)cc1,-2,-11,nt,0,11,2
COc1ccc(-c2csc(Nc3ccccn3)n2)cc1OC,17,-26,74*,-12,nt,-7
Nc1c(OS(=O)(=O)c2ccccc2)cccc1OS(=O)(=O)c1ccccc1,60*,nt,nt,2,nt,-3
SMILES,Wnt act,PvdQ acylase,esBAF inh,Vif imaging,MITF act,N-glyco inh
O=c1c2c3c(sc2nc2n1CCCC2)CCC3,nt,-6,3,-5,3,1
C/C(=N\Nc1nccnc1Cl)c1ccc(Br)cc1,4,1,20,2,20,2
Cc1ccc(CN2CCN(Cc3ccccc3)C(CCO)C2)s1 (stereo not drawn),-2,-7,nt,-4,-3,0
CO[C@@H]1CN(C)C(=O)c2cc(NC(C)=O)ccc2OC[C@@H](C)N(Cc2cccnc2)C[C@@H]1C,nt,nt,-2,nt,nt,nt
CC(C)(C)C(=O)NC1=NN(c2c(Cl)cc(Cl)cc2Cl)C(=O)C1,2,6,nt,5,-3,0
O=C(CN1CCOCC1)N1CC[C@@H]2[C@H](CO)Nc3ccc(-c4ccccc4F)cc3[C@@H]21,nt,nt,42*,nt,nt,nt
Cc1cc(C)n(CCN(C)C(=O)c2cc(COc3c(F)cccc3F)on2)n1,9,-13,nt,nt,3,-1
COc1ccc2c3n([n+]([O-])c2c1)CCN=C3c1ccc(Cl)cc1,9,5,42*,24,15,1
